High-throughput results from PubChem BioAssay.
Most compounds without a hit are left out; they make up all but 2.2% or so of the library.
APP transl inh: APP translation inhibition. inhibition, % at 2 µM. SH-SY5Y APP 5'UTR-luciferase reporter, luminescence. 190,000 compounds, 0.82% hits. AID 1285;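 active = inhibition above a set limit, derived from the sample mean plus 3 SD, cut at about 45% in these data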
IEC-6 cytotox: IEC-6 cytotoxicity, counter-screen for KLF5 inhibitors. luminescence viability. inhibition, % at 5 µM. 290,000 compounds, 0.78% hits; in the data active = inhibition above about 22%
Ba/F3 V617F tox: loss of viability in JAK2V617F-driven Ba/F3 cells | 220,000 compounds, 1.1% hits | inhibition, % at 5.6 µM | Ba/F3 EpoR-JAK2V617F viability, ATP luminescence;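 active = inhibition above the campaign mean plus 3 SD over all tested compounds, cut at about 24% in these data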;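 also: cytokine-independent growth of Ba/F3 cells driven by EpoR plus mutant JAK2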
BaF3 parental: reduces parental Ba/F3 cell viability, JAK2V617F counter-screen; 220,000 compounds, 1.1% hits; inhibition, % at 5.6 µM; CellTiter-Glo ATP luminescence;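 active = inhibition above a per-campaign cutoff, the mean inhibition of all tested compounds plus 3 SD, cut at about 27% in these data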
aSyn UTR inh: MLPCN primary screen, SNCA 5' untranslated region; alpha-synuclein 5'UTR reporter, inhibitor activity; 300,000 compounds, 0.82% hits; inhibition, % (tested at 7.5 µM); in the data active = inhibition above about 60%;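 also: H4 neuroglioblastoma cells stably carrying SNCA 5'UTR luciferase fusion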
KLF5 inh: inhibitors of KLF5 expression; DLD-1 KLF5 promoter-luciferase reporter, luminescence; inhibition, % at 5 µM; 290,000 compounds, 0.23% hits;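 active = inhibition above a per-plate limit of that plate's mean compound inhibition plus 3 SD, cut at about 60% in these data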;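 also: higher means less KLF5 promoter-driven luciferase light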
A number is an active result; n = inactive; x = not tested or not shown.

SMILES	APP transl inh	IEC-6 cytotox	Ba/F3 V617F tox	BaF3 parental	aSyn UTR inh	KLF5 inh
OC1(c2ccc(F)cc2)CC2CCC(C1)N2Cc1nnnn1C1CCCCC1 (stereo not given)	n	n	n	n	n	n
OCC[n+]1c2ccccc2nc2ccc(N3CCOCC3)cc21	x	n	n	31	n	n
Cc1ccc(NP(=O)(Oc2ccccc2F)Oc2ccccc2F)cc1	n	n	n	66	n	n
CN(C)C(Cc1ccccc1)C(=O)c1ccc(-c2ccccc2)cc1 (stereo not given)	x	n	n	n	n	n
COc1ccc(C[C@H]2NC[C@H](O)[C@H]2OC(C)=O)cc1	x	x	x	x	112	x
CN(C)C(=O)Oc1cccc(OCc2n(C)c3ccccc3[n+]2C)c1	n	n	n	n	n	n
Cc1ccc2[nH]c(=S)n(-c3cccnc3)c(=O)c2c1	x	n	n	n	n	n
CCOC(=O)c1ccc(-[n+]2c(-c3ccccc3)cc(-c3ccccc3)cc2-c2ccccc2)cc1	x	x	x	x	n	x
O=C1CN=C(c2ccc(Br)cc2)c2c(sc3c2CCCC3)N1CCN1CCCCC1	n	n	n	n	n	n
Cc1ccc(-c2cc(-c3ccc(C)cc3)[n+](-c3ccccc3)c(-c3ccc(C)cc3)c2)cc1	x	x	x	x	76	x
OC1CCCCC1N1CCC(c2ccccc2)CC1 (stereo not given)	n	n	n	n	n	n
CCC(Oc1cc(Cl)ccc1Cl)C(=O)N1CCC2(CC1)OCCO2 (stereo not given)	x	n	x	x	n	n
CC/C(=N\N1CCCCCC1)c1c(O)n(-c2ccccc2C)c(=O)[nH]c1=O	n	n	n	n	n	n
CCOc1cccc(=NC2CCCCC2)c2c(C)n(C)c(C)c12	x	n	73	65	n	n
Cc1ccccc1-n1c(C)nc2ccsc2c1=O	x	x	x	x	n	x
CN(C)c1ccc(-[n+]2c(-c3ccccc3)cc(-c3ccccc3)cc2-c2ccccc2)cc1	n	71	101	94	84	n
Cc1ccc(-c2cc(-c3ccc(C)cc3)[n+](-c3ccc(C(=O)[O-])cc3)c(-c3ccc(C)cc3)c2)cc1	x	x	x	x	83	x
CCCCCCn1c(=O)c(C(=O)Nc2cnccn2)c(O)c2ccccc21	n	n	n	n	67	n
CCOC(=O)c1cccc(-[n+]2c(-c3ccccc3)cc(-c3ccccc3)cc2-c2ccccc2)c1	x	x	x	x	n	x
CCC(=Nc1cc(OC)ccc1OC)c1c(O)[nH]c(=O)[nH]c1=O	n	n	n	n	71	n
O=[N+]([O-])c1cc(Cl)c(O)c(-[n+]2c(-c3ccccc3)cc(-c3ccccc3)cc2-c2ccccc2)c1	x	n	x	x	n	n
C/C=C(\C)C(=O)OC1C(C)=C2C(C1OC(=O)CCCCC)C(C)(OC(C)=O)CC(OC(=O)CCC)C1(O)C2OC(=O)C1(C)O (stereo not given)	x	x	x	x	108	x
O=Cc1cn(Cc2ccc([N+](=O)[O-])cc2)c2ccccc12	n	n	n	n	72	n
CCC(C)n1c(O)c(C=NCC2CCCO2)c(=O)[nH]c1=S (stereo not given)	x	n	n	n	n	n
COc1ccc(-c2nc3ccc(C(=O)N4CCC5(CC4)OCCO5)cc3nc2-c2ccc(OC)cc2)cc1	x	n	x	x	n	n
SMILES	APP transl inh	IEC-6 cytotox	Ba/F3 V617F tox	BaF3 parental	aSyn UTR inh	KLF5 inh
CCCC1(CCC)C(=O)NC(=Nc2ccc(C)cc2)NC1=O	n	n	n	n	n	n
O=c1ccc2cc(O[C@@H]3O[C@@H](CO)[C@H](O)[C@@H](O)[C@@H]3O)c(O)cc2o1	x	n	x	x	n	n
COc1ccc(C(C)=O)cc1CC(C(=O)c1ccc(F)cc1)N(C)C (stereo not given)	n	n	n	40	n	n
Cc1ccccc1-n1c(O)c(/C=C2/C(c3ccccc3)=Nc3ccccc32)c(=O)[nH]c1=O	62	78	78	69	n	n
Cc1ccc(N2C(=O)NC(=O)C3(Cc4ccccc4N4CCN(c5ccccc5)CC43)C2=O)cc1 (stereo not given)	n	n	n	n	n	n
O=C(Cn1cnc2ccccc2c1=O)NCC(=O)N1CCC2(CC1)OCCO2	n	n	n	37	n	n
O=c1c2ccccc2nc(-c2ccccc2Cl)n1-c1ccc(O)cc1	x	n	x	x	n	n
CC(C)CN1CCN(Cc2cccc3c2OCO3)CC1CCO (stereo not given)	n	n	n	n	n	n
O=C(Cn1cnc2ccccc2c1=O)NCCC(=O)N1CCC2(CC1)OCCO2	n	n	n	n	n	n
CCCCCn1c(=O)c(C(=O)NCc2ccncc2)c(O)c2ccccc21	n	n	n	n	65	n
O=Cc1cn(Cc2ccc(F)cc2)c2ccccc12	n	n	n	n	71	n
CCOP(=O)(C#CC(C)(C)C)C(O)(c1ccccc1)C(F)(F)F (stereo not given)	n	n	n	n	n	n
COc1ccc(C(C)=O)cc1CC(C(=O)c1ccc(C)c(C)c1)N(C)C (stereo not given)	n	n	n	n	n	n
Nc1ncn[nH]1	x	x	x	x	n	x
O=C(O)c1ccccc1NC(=O)N1C[C@H]2C[C@@H](C1)c1cccc(=O)n1C2	x	n	x	x	n	n
COc1ccc(/C=C/C(=O)NC(=S)N2C[C@H]3C[C@H](C2)c2cccc(=O)n2C3)cc1OC	x	n	x	x	n	n
CCCCCCn1c(=O)c(C(=O)Nc2ncccc2O)c(O)c2ccccc21	x	n	x	x	92	n
CCC(=Nc1ccc(OC)cc1OC)c1c(O)[nH]c(=O)[nH]c1=O	n	n	n	n	n	n
c1ccc(CC(NCc2ccco2)c2ccccc2)cc1 (stereo not given)	n	n	n	n	n	n
Cc1cc(C)cc(N2C(=O)NC(=O)/C(=C\C=C\c3ccco3)C2=O)c1	46	n	n	n	n	n
Cc1ccc(Cn2cc(C=O)c3ccccc32)cc1	x	n	x	x	n	n
C[n+]1c(-c2ccccc2)cc(-c2ccc(Cl)cc2)cc1-c1ccccc1	n	n	46	30	n	n
CN1CCC(N(C)c2nc(-c3ccc([N+](=O)[O-])cc3)nc3ccccc23)CC1	n	n	n	n	75	n
CC(=O)O[C@@H]1/C=C/[C@](C)(O)C[C@@H](C)C/C=C/[C@H]2[C@@H]3O[C@]3(C)[C@@H](C)[C@H]3[C@H](Cc4ccccc4)NC(=O)[C@@]312	x	x	x	x	114	x
Cc1ccc(-c2cc(-c3ccccc3)cc(-c3ccccc3)[n+]2-c2ccccc2)cc1	x	x	x	x	85	x
COc1ccc(C(=O)C(Cc2ccccc2)N(C)C)cc1 (stereo not given)	n	n	35	36	n	n
CCCCCn1c(=O)c(C(=O)Nc2ccccn2)c(O)c2ccccc21	x	n	x	x	65	n
